# From PubChem BioAssay AID1159580 (chemical genetic matrix, 2015)
# Out of some 5,500 compounds screened, about 2,000 (36%) were called active. Another 18% or so got no clear call; they are omitted. This is one part of the list. Unmarked numbers belong to inactive results. Rule as the data show it: active = normalized growth mostly below about 0.91 (no sharp cut-off); inconclusive = no clear call, values can overlap the other calls; inactive = mostly above about 0.92.
# Assay: chemical genetic growth profiling, strain panel (AID 1159580);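 also: tested at 20 µM; growth read once vehicle control cultures reached saturation at 30 °C; 1 = growth at the plate median or of vehicle wells; lower values mean less growth of the strain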
# Conditions: S. cerevisiae deletion strains, growth OD
# [1] = locus YAR019C, strain CDC15, stronger effect = lower value
# [2] = locus YBL105C, strain PKC1, stronger effect = lower value
# [3] = locus YBR135W, strain CKS1, stronger effect = lower value
# [4] = locus YBR136W, strain MEC1, stronger effect = lower value
# [5] = locus YBR160W, strain CDC28, stronger effect = lower value
# [6] = locus YDL017W, strain CDC7, stronger effect = lower value
# [7] = locus YDL028C, strain MPS1, stronger effect = lower value
# [8] = locus YDL101C, strain DUN1, stronger effect = lower value
# [9] = locus YDL108W, strain KIN28, stronger effect = lower value
# [10] = locus YDL132W, strain cdc53, stronger effect = lower value
# [11] = locus YDL214C, strain PRR2, stronger effect = lower value
# [12] = locus YDR052C, strain DBF4, stronger effect = lower value
# [13] = locus YDR054C, strain cdc34, stronger effect = lower value
# [14] = locus YDR226W, strain ADK1, stronger effect = lower value
# [15] = locus YDR477W, strain SNF1, stronger effect = lower value
# [16] = locus YER123W, strain YCK3, stronger effect = lower value
# [17] = locus YER133W, strain GLC7, stronger effect = lower value
# [18] = locus YFL009W, strain cdc4, stronger effect = lower value
# [19] = locus YFL029C, strain CAK1, stronger effect = lower value
# [20] = locus YFR003C, strain YPI1, stronger effect = lower value
# [21] = locus YFR019W, strain FAB1, stronger effect = lower value
# [22] = locus YFR028C, strain CDC14, stronger effect = lower value
# [23] = locus YGR040W, strain KSS1, stronger effect = lower value
# [24] = locus YGR052W, strain FMP48, stronger effect = lower value
# [25] = locus YGR092W, strain DBF2, stronger effect = lower value
# [26] = locus YHR030C, strain SLT2, stronger effect = lower value
# [27] = locus YHR079C, strain IRE1, stronger effect = lower value
# [28] = locus YHR082C, strain KSP1, stronger effect = lower value
# [29] = locus YHR205W, strain SCH9, stronger effect = lower value
# [30] = locus YIL147C, strain SLN1, stronger effect = lower value
# [31] = locus YJL095W, strain BCK1, stronger effect = lower value
# [32] = locus YJL128C, strain PBS2, stronger effect = lower value
# [33] = locus YJL157C, strain FAR1, stronger effect = lower value
# [34] = locus YJR016C, strain ILV3, stronger effect = lower value
# [35] = locus YJR066W, strain TOR1 (second series), stronger effect = lower value
# [36] = locus YJR066W, strain TOR1, stronger effect = lower value
# [37] = locus YKL048C, strain ELM1, stronger effect = lower value
# [38] = locus YKL067W, strain YNK1, stronger effect = lower value
# [39] = locus YKL101W, strain HSL1, stronger effect = lower value
# [40] = locus YKL193C, strain SDS22, stronger effect = lower value
# [41] = locus YKL203C, strain TOR2, stronger effect = lower value
# [42] = locus YLR113W, strain HOG1, stronger effect = lower value
# [43] = locus YLR133W, strain CKI1, stronger effect = lower value
# [44] = locus YLR403W, strain SFP1, stronger effect = lower value
# [45] = locus YML070W, strain DAK1, stronger effect = lower value
# [46] = locus YMR001C, strain CDC5, stronger effect = lower value
# [47] = locus YMR205C, strain PFK2 (second series), stronger effect = lower value
# [48] = locus YMR277W, strain FCP1, stronger effect = lower value
# [49] = locus YNL006W, strain LST8, stronger effect = lower value
# [50] = locus YNL020C, strain ARK1, stronger effect = lower value
# [51] = locus YNL161W, strain CBK1, stronger effect = lower value
# [52] = locus YNL183C, strain NPR1, stronger effect = lower value
# [53] = locus YNL207W, strain RIO2, stronger effect = lower value
# [54] = locus YNL222W, strain SSU72, stronger effect = lower value
# [55] = locus YNL307C, strain MCK1 (second series), stronger effect = lower value
# [56] = locus YOL078W, strain AVO1, stronger effect = lower value
# [57] = locus YOL136C, strain PFK27, stronger effect = lower value
# [58] = locus YOR061W, strain CKA2, stronger effect = lower value
# [59] = locus YOR119C, strain RIO1, stronger effect = lower value
# [60] = locus YOR231W, strain MKK1, stronger effect = lower value
# [61] = locus YOR329C, strain SCD5, stronger effect = lower value
# [62] = locus YPL031C, strain PHO85, stronger effect = lower value
# [63] = locus YPL153C, strain RAD53, stronger effect = lower value
# [64] = locus YPL204W, strain HRR25, stronger effect = lower value
# [65] = locus YPL209C, strain IPL1, stronger effect = lower value
# [66] = locus YPL256C, strain CLN2, stronger effect = lower value
# [67] = locus YPR025C, strain CCL1, stronger effect = lower value
# [68] = locus YPR106W, strain ISR1, stronger effect = lower value
# [69] = locus YPR111W, strain DBF20, stronger effect = lower value
# [70] = strain NNK1, stronger effect = lower value
# [71] = strain TSCII, stronger effect = lower value
# [72] = locus YAL013W, strain DEP1, stronger effect = lower value
# [73] = locus YBR229C, strain ROT2, stronger effect = lower value
# [74] = locus YDR150W, strain NUM1, stronger effect = lower value
# [75] = locus YEL061C, strain CIN8, stronger effect = lower value
# [76] = locus YGR078C, strain PAC10, stronger effect = lower value
# [77] = locus YHR087W, strain rtc3, stronger effect = lower value
# [78] = locus YJR043C, strain POL32, stronger effect = lower value
# [79] = locus YJR075W, strain HOC1, stronger effect = lower value
# [80] = locus YLR039C, strain RIC1, stronger effect = lower value
# [81] = locus YLR058C, strain SHM2 (second series), stronger effect = lower value
# [82] = locus YLR085C, strain ARP6, stronger effect = lower value
# [83] = locus YLR262C, strain YPT6, stronger effect = lower value
# [84] = locus YML094W, strain GIM5, stronger effect = lower value
# [85] = locus YMR219W, strain ESC1, stronger effect = lower value
# [86] = locus YMR263W, strain SAP30, stronger effect = lower value
# [87] = locus YMR307W, strain GAS1, stronger effect = lower value
# [88] = locus YNL153C, strain GIM3, stronger effect = lower value
# [89] = locus YNL298W, strain CLA4 (second series), stronger effect = lower value
# [90] = locus YNL322C, strain KRE1, stronger effect = lower value
# [91] = locus YNR030W, strain Alg12, stronger effect = lower value
# [92] = locus YOL006C, strain TOP1, stronger effect = lower value
# [93] = locus YPL055C, strain LGE1, stronger effect = lower value
# [94] = locus YPL241C, strain CIN2, stronger effect = lower value
# [95] = locus YPR135W, strain CTF4, stronger effect = lower value
smiles,measurement,setting,value
Cc1c2c(=O)[nH]ncc2c(-c2ccccc2)n1-c1ccc([N+](=O)[O-])cc1,normalized growth,[1],0.99
same,normalized growth,[2],0.999
same,normalized growth,[3],0.998
same,normalized growth,[4],0.993
same,normalized growth,[5],0.99
same,normalized growth,[6],0.999
same,normalized growth,[7],0.987
same,normalized growth,[8],0.991
same,normalized growth,[9],0.989
same,normalized growth,[10],0.991
same,normalized growth,[11],0.953
same,normalized growth,[12],1
same,normalized growth,[13],1
same,normalized growth,[14],0.991
same,normalized growth,[15],0.925
same,normalized growth,[16],0.958
same,normalized growth,[17],0.946
same,normalized growth,[18],0.975
same,normalized growth,[19],0.977
same,normalized growth,[20],0.99
same,normalized growth,[21],0.95
same,normalized growth,[22],0.978
same,normalized growth,[23],0.939
same,normalized growth,[24],1.01
same,normalized growth,[25],1
same,normalized growth,[26],0.812 (active)
same,normalized growth,[27],0.994
same,normalized growth,[28],1.01
same,normalized growth,[29],0.937
same,normalized growth,[30],0.993
same,normalized growth,[31],0.903
same,normalized growth,[32],0.988
same,normalized growth,[33],0.971
same,normalized growth,[34],0.986
same,normalized growth,[35],0.928
same,normalized growth,[36],0.954
same,normalized growth,[37],0.94
same,normalized growth,[38],0.935
same,normalized growth,[39],0.968
same,normalized growth,[40],0.996
same,normalized growth,[41],1.03
same,normalized growth,[42],0.871
same,normalized growth,[43],0.975
same,normalized growth,[44],0.963
same,normalized growth,[45],0.93
same,normalized growth,[46],0.989
same,normalized growth,[47],0.956
same,normalized growth,[48],0.979
same,normalized growth,[49],0.983
same,normalized growth,[50],0.975
same,normalized growth,[51],0.998
same,normalized growth,[52],1.03
same,normalized growth,[53],1
same,normalized growth,[54],0.98
same,normalized growth,[55],0.949
same,normalized growth,[56],0.995
same,normalized growth,[57],0.938
same,normalized growth,[58],0.955
same,normalized growth,[59],0.975
same,normalized growth,[60],0.936
same,normalized growth,[61],0.993
same,normalized growth,[62],0.941
same,normalized growth,[63],0.939
same,normalized growth,[64],0.933
same,normalized growth,[65],1
same,normalized growth,[66],0.931
same,normalized growth,[67],0.988
same,normalized growth,[68],1.01
same,normalized growth,[69],1
same,normalized growth,[70],1.01
same,normalized growth,[71],0.987
COc1ccc(NS(=O)(=O)c2c(C)noc2C)cc1,normalized growth,[72],1.03
same,normalized growth,[73],1.02
same,normalized growth,"locus YCL061C, strain MRC1, stronger effect = lower value",1
same,normalized growth,[8],1.02
same,normalized growth,[74],0.995
same,normalized growth,[75],1.03
same,normalized growth,[76],1.04
same,normalized growth,[26],1.06
same,normalized growth,[77],1.02
same,normalized growth,[78],0.995
same,normalized growth,[79],1.02
same,normalized growth,"locus YKL190W, strain CNB1, stronger effect = lower value",1
same,normalized growth,[80],1.02
same,normalized growth,[81],1
same,normalized growth,[82],1.02
same,normalized growth,[83],1.01
same,normalized growth,[84],1.07
same,normalized growth,[85],0.996
same,normalized growth,[86],0.993
same,normalized growth,[87],0.941
same,normalized growth,[88],1.02
same,normalized growth,[89],1.02
same,normalized growth,[90],1.01
same,normalized growth,[91],1.04
same,normalized growth,[92],1.03
same,normalized growth,[93],1.06
same,normalized growth,[94],0.911
same,normalized growth,[95],1.02
CCn1nc(C)c(Br)c1-c1nc(-c2ccc(C(F)(F)F)cc2)no1,normalized growth,[72],1
same,normalized growth,[73],0.999
same,normalized growth,[8],1.02
same,normalized growth,[74],0.902
same,normalized growth,[75],1.01
same,normalized growth,[76],1.01
same,normalized growth,[26],1.08
same,normalized growth,[77],1
same,normalized growth,[78],1.01
same,normalized growth,[79],1
same,normalized growth,[80],0.982
same,normalized growth,[81],1.01
same,normalized growth,[82],1.14
same,normalized growth,[83],1.03
same,normalized growth,[84],1.03
same,normalized growth,[85],0.999
same,normalized growth,[86],1.02
same,normalized growth,[87],1.15
same,normalized growth,[88],0.985
same,normalized growth,[89],1.04
same,normalized growth,[90],1.01
same,normalized growth,[91],1.02
same,normalized growth,[92],1.14
same,normalized growth,[93],0.914
same,normalized growth,[94],0.981
same,normalized growth,[95],1.02
Cc1nn(Cc2ccc(C(=O)Sc3ccc(C(F)(F)F)cn3)o2)c(C)c1Br,normalized growth,[1],0.965
same,normalized growth,[2],0.966
same,normalized growth,[3],0.955
same,normalized growth,[4],0.971
same,normalized growth,[5],0.967
same,normalized growth,[6],0.969
same,normalized growth,[7],0.969
same,normalized growth,[8],0.963
same,normalized growth,[9],0.961
same,normalized growth,[10],0.952
same,normalized growth,[11],0.882
same,normalized growth,[12],0.97
same,normalized growth,[13],0.953
same,normalized growth,[14],0.955
same,normalized growth,[15],0.834
same,normalized growth,[16],0.878
same,normalized growth,[17],0.898
same,normalized growth,[18],0.957
same,normalized growth,[19],0.962
same,normalized growth,[20],0.968
same,normalized growth,[21],0.932
same,normalized growth,[22],0.963
same,normalized growth,[23],0.81
same,normalized growth,[24],0.871
same,normalized growth,[25],0.855
same,normalized growth,[26],0.615 (active)
same,normalized growth,[27],0.858
same,normalized growth,[28],0.763
same,normalized growth,[29],0.566 (active)
same,normalized growth,[30],0.969
same,normalized growth,[31],0.827
same,normalized growth,[32],0.871
same,normalized growth,[33],0.911
same,normalized growth,[34],0.955
same,normalized growth,[35],0.885
same,normalized growth,[36],0.76
same,normalized growth,[37],0.896
same,normalized growth,[38],0.898
same,normalized growth,[39],0.861
same,normalized growth,[40],0.956
same,normalized growth,[41],0.892
same,normalized growth,[42],0.677 (active)
same,normalized growth,[43],0.871
same,normalized growth,[44],0.722
same,normalized growth,[45],0.894
same,normalized growth,[46],0.958
same,normalized growth,[47],0.881
same,normalized growth,[48],0.963
same,normalized growth,[49],0.972
same,normalized growth,[50],0.882
same,normalized growth,[51],0.965
same,normalized growth,[52],0.777
same,normalized growth,[53],0.953
same,normalized growth,[54],0.963
same,normalized growth,[55],0.781
same,normalized growth,[56],0.961
same,normalized growth,[57],0.872
same,normalized growth,[58],0.816
same,normalized growth,[59],0.879
same,normalized growth,[60],0.847
same,normalized growth,[61],0.978
same,normalized growth,[62],0.867
same,normalized growth,[63],0.934
same,normalized growth,[64],0.925
same,normalized growth,[65],0.974
same,normalized growth,[66],0.799 (active)
same,normalized growth,[67],0.965
same,normalized growth,[68],0.958
same,normalized growth,[69],0.93
same,normalized growth,[70],0.928
same,normalized growth,[71],0.961
